Molecules are shown by their SMILES. Out of some 62,000 compounds screened, about 100 (0.2%) were called active. What follows is part of a selection rich in actives, with near analogues and random picks from the rest. Unmarked numbers belong to inactive results. Cut-off read from the data, not from the text of the source: active = inhibition above about 20%; inactive = the rest.

The target in this assay is DNA-directed RNA polymerase subunit beta (Escherichia coli (strain K12)) (UniProt P0A8V2). The assay is described as follows: bacterial RNA polymerase transcription inhibition – biochemical (AID 559).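 Note: 0% = enzyme without compound and 100% = no enzyme blank.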 As to conditions: E. coli RNA polymerase, fluorescence transcription assay; active compounds read high;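 tested at 10 µM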.
DNA-directed RNA polymerase subunit beta (Escherichia coli (strain K12)), sequence (P0A8V2 whole entry, looked up): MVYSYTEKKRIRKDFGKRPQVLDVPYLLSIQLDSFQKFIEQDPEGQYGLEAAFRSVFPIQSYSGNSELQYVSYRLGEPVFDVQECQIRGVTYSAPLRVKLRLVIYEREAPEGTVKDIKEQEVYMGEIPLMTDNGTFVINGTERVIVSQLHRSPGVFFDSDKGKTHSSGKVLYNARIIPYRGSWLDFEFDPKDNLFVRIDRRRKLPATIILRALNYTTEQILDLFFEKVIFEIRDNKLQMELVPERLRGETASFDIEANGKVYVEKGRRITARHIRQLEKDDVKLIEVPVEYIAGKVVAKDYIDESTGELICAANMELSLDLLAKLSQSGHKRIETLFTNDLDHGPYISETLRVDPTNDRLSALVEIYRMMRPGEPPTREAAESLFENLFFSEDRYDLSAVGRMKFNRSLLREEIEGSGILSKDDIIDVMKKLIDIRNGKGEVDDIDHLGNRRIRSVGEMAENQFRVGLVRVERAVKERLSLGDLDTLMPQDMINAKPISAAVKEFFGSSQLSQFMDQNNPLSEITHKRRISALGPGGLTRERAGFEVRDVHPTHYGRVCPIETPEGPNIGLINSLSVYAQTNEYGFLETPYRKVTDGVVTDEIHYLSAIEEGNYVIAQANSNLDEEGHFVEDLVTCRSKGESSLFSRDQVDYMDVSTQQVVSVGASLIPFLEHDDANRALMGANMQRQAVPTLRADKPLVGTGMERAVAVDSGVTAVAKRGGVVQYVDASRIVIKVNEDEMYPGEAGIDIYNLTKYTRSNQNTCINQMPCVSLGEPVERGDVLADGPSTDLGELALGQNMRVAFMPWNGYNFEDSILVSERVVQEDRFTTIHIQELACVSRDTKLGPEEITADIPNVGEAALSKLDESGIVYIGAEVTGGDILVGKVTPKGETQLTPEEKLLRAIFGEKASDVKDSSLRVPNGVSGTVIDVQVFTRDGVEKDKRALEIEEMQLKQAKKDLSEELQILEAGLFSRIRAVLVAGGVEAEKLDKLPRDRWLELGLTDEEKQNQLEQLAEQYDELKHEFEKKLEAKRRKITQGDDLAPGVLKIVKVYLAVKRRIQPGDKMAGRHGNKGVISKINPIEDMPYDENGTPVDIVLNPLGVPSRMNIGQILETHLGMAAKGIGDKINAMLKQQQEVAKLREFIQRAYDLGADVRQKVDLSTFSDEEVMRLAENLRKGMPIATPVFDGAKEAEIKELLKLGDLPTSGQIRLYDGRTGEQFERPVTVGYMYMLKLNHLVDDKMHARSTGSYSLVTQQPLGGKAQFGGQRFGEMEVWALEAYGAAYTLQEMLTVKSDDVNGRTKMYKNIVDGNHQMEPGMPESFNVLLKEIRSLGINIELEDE
`Cc1cc(C)c(C(=O)CN2C(=O)CCC2=O)cc1C`: the inhibition is 1.27%. `CCN(CC)c1ccc(C(=O)OCC(=O)c2ccco2)cc1`: the inhibition was 4.69%. `CCCn1c(SCC(=O)Nc2c(C)cccc2C)nnc1C(C)C`: the inhibition was -6.26%.

Turning to `CCOC(=O)c1ccc(NC(=O)CSc2ncccn2)cc1`, the inhibition was 18.1%. The figure for `CCOCCCNS(=O)(=O)Cc1ccccc1` is 8.39%; for `CCCOc1ccc(NC(=O)C2CCCNC2=O)cc1` (stereo unspecified) it is 2.77%; for `CCCS(=O)(=O)Nc1c(C(=O)O)[nH]c2ccccc12` it is 8.57%. `Cc1cc(NC(=O)CSc2nnc(-c3ccc(Cl)s3)o2)no1`: the inhibition is 2.94%. `CCNc1nc(N)nc(Oc2ccc(OCC)nn2)n1`: the inhibition was 16.5%.

`O=C(Nc1ccccc1F)c1cc(S(=O)(=O)N2CCCCC2)cs1`: the inhibition was -4.61%. For `CCOC(=O)c1ccc(-c2ccc(C(=O)Nc3cccnc3)o2)cc1` the value was 14.4%; for `O=C(Nc1cc(N2CCOCC2)ncn1)NC1(C(F)(F)F)Oc2ccc(Cl)cc2O1` (stereo unspecified), 35.4% (active); for `Cn1cccc1C(=O)NC(=O)COC(=O)Cc1coc2ccc3ccccc3c12`, 4.62%. For `COc1cccc2sc(Nc3nc(C)c(C(C)=O)s3)nc12`, the inhibition was -0.4%. For `Cn1c(=O)cc(OCCCC(=O)N2CCN(Cc3ccc4c(c3)OCO4)CC2)c2ccccc21` the value was 14.1%.

Regarding `Cc1ccc(NC(=O)c2cc(-c3ccc(C)o3)nc3ccccc23)nc1`, the inhibition was 2.57%. For `CN(CC(=O)NC1CCCCC1)S(=O)(=O)c1cccc2cccnc12` the value was 1.4%; for `COc1c(C)cccc1C(=O)Nc1cc(Cl)ccc1N1CCOCC1`, 5.92%. Take `CCOc1ccc(NC(=O)CC2NCCNC2=O)cc1` (stereo unspecified): the inhibition was 10.3%. For `O=C(c1ccc2c(c1)N(Cc1ccc(F)cc1)C(=O)CS2)N1CCOCC1` the value was -0.9%; for `COC(=O)c1ccc(NC(=O)CSc2nnc(CNc3ccc(OC)cc3)n2C)cc1`, 1.56%; for `CCOC(=O)CC1C(=O)NCCN1C(=O)COc1ccc(Br)cc1C` (stereo unspecified), 4.26%.

`COc1ccccc1-c1c(C)nn2c(C)c(C(C)=O)cnc12`: the inhibition was 1.22%. The figure for `O=S(=O)(O)c1nc2ccccc2n1Cc1ccc(Cl)cc1Cl` is 4.09%; for `CCCN1C(=O)C(NC(C)=O)c2cc(OC)ccc21` (stereo unspecified) it is 8.13%; for `O=C(CCCN1C(=O)CCC1=O)Nc1ccc(Cl)c(C(F)(F)F)c1` it is -1.3%. For `CC(=O)OCc1cc2cc(C)ccc2[nH]c1=O` the value was 8.56%; for `Cc1cccc(N2C(=O)SC(N(CC(=O)O)c3cccc(C)c3)C2=O)c1` (stereo unspecified), 6.1%; for `Cn1c(=O)n(C)c(=O)n(CC(=O)N2CCCCC2)c1=O`, 5.37%. For `CC(C)Cc1cc(C(=O)NCCc2ccccc2)no1` the value was -0.72%; for `COc1cc(C2C3C(=O)N(c4ccccc4)C(=O)C3ON2c2ccccc2)ccc1O` (stereo unspecified), 6.83%; for `COc1ccc(CN2CN(C(C)C)CSC2=S)cc1`, 0.75%. Regarding `O=C(c1cccs1)N(C(=O)c1cccs1)c1ccccn1`, the inhibition is 4.36%. For `O=C(CSc1nc2[nH]ncc2c(=O)n1-c1ccccc1)N1CCCc2ccccc21` the value was -2.19%; for `O=C(NCC1CCCO1)C(C(=O)c1ccccc1)n1cc(Cl)ccc1=O` (stereo unspecified), -2.02%. As for `CC(C)[C@H](NC(=O)Nc1ccc(S(N)(=O)=O)cc1)C(=O)O`, the inhibition was 3.2%. For `Cc1nc(NC(CC(C)C)C(=O)O)c2nc(C)oc2n1` (stereo unspecified), the inhibition was -1.28%. With `COc1ccc(CC(=O)c2ccc(O)cc2O)cc1OC`, the inhibition is -2.96%. In the case of `c1cnn(-c2cc(N3CCOCC3)ncn2)c1`, the inhibition was -13.1%. As to `CC(=O)c1nc(N2C(=O)C3CC=C(C)CC3C2=O)sc1C` (stereo unspecified), the inhibition is 8.57%. The figure for `Cc1ccc(C)c(NS(=O)(=O)c2cc(Br)cnc2N)c1` is -0.25%; for `Cc1noc(C)c1S(=O)(=O)Nc1ccc(C(=O)O)cc1` it is -2.73%. The figure for `Nc1nnnn1/N=C/c1cccs1` is 0.8%.

In the case of `CC(=O)OCc1cc(=O)n(C)c(=O)n1C`, the inhibition was -0.42%. For `Cn1c2c(c(=O)n(C)c1=O)C1c3ccccc3OCC1C(C)(C)O2` (stereo unspecified) the value was 11.7%. For `O=CN1CCN(C2CC(=O)N(c3ccc4c(c3)OCO4)C2=O)CC1` (stereo unspecified) the value was -2.9%. For `COC(=O)CCSc1nccn1Cc1ccccc1` the value was 2.17%; for `Cc1cc(Nc2ccc(Br)cc2F)n2ncnc2n1`, -2.75%. As to `c1ccc(CCc2nc(-c3ccncc3)no2)cc1`, the inhibition was 8.17%. For `Cc1ccccc1-n1c(SCC(=O)NCc2cccs2)nnc1-c1ccncc1` the value was -3.22%. Take `CCC(=O)Nc1cccc(NC(=O)c2cccnc2)c1`: the inhibition was 1.22%. For `COCCOC(=O)C1=C(C)NC(=O)NC1c1ccc(Cl)cc1` (stereo unspecified) the value was 7.31%; for `CC(C)OC(=O)CN1C(=O)c2ccccc2C1=O`, 8.17%; for `CCOC(=O)N1CCN(C(=O)c2ccc3nc4cc(Cl)ccc4c(=O)n3c2)CC1`, -20.1%. For `O=C(Cn1nc(C(F)(F)F)c2c1CCC2)NCc1ccc(F)cc1` the value was -0.7%; for `CCCOc1ccccc1-c1nc(SCCC(=O)O)n[nH]1`, 4.03%.

The values above are taken from PubChem BioAssay AID559 (PCMD, 2006).
